PRMT1 inh: blocks human protein arginine methyltransferase 1 | Q99873 | recombinant PRMT1, activity-based probe fluorescence polarization | inhibition, % at 2.79 µM | 1.3% of 370,000 active;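 active = inhibition above about 21% made by adding two undisclosed values, limit read from the data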
ABHD5 PLIN5 PPI: ABHD5-PLIN5 protein interaction inhibition | Q00G26+Q8WTS1 | Split G. princeps luciferase complementation, luminescence, 4 h | inhibition, % at 4 µM | AID 602281 | 0.78% of 360,000 active;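 active = inhibition above the mean inhibition across every tested compound plus 3 SD, cut at about 22% in these data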;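 also: 0% = DMSO only wells and the 100% control is not disclosed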
UHRF1 binding: human UHRF1 methylated DNA binding inhibitors; inhibition, % at 4.4 µM; UHRF1 binding to methylated oligo, TR-FRET; Q96T88; 0.75% of 370,000 active; in the data active = inhibition above about 21%;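 also: UHRF1 SRA domain binding a hemimethylated CpG hairpin DNA probe; 0% = median of test compound wells and 100% = reference inhibitor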
LEDGF integ inh: blocks HIV-1 LEDGF/p75-dependent DNA integration; AID 743269; inhibition, % at 3.7 µM; TR-FRET IN-LEDGF/p75 DNA integration, Eu/Cy5; 0.64% of 370,000 active;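 active = inhibition above the screen-wide mean plus 3 SD, cut at about 13% in these data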;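 also: signal is the Cy5 over europium emission ratio at 671 and 618 nm; 0% = plate median of compound wells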
rCAG RNA binder: binds r(CAG) RNA repeats; AID 651821; 1.3% of 370,000 active; r(CAG) RNA repeat, TO-PRO-1 dye displacement fluorescence; inhibition, % at 3 µM;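 active = inhibition above the plate cutoff, the mean of all test compounds on that plate plus 3 SD, cut at about 35% in these data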;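 also: 0% = DMSO alone and 100% = 100 µM mitoxantrone as full dye displacement; higher means more dye released from RNA so lower well fluorescence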
MBD2 inh: MBD2-methylated oligo binding inhibition; inhibition, % at 4.4 µM; 0.31% of 370,000 active; Q9UBB5; AID 686964; TR-FRET, MBD2 binding to methylated oligonucleotide; in the data active = inhibition above about 13%
Target sequence (Q9UBB5 whole entry, looked up): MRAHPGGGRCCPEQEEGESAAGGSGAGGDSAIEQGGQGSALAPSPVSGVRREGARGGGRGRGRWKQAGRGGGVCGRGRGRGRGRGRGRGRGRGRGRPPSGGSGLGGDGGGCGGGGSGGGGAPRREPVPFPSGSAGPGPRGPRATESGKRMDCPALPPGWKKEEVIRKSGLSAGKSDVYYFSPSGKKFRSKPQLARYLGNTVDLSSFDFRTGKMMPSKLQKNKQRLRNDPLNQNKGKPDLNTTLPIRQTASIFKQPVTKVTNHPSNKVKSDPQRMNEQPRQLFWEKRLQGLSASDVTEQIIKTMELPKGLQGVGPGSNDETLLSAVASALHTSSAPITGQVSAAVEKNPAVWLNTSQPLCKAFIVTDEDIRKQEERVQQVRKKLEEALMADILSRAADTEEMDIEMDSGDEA
The depositor's hits bear a star; . = no result given. Rows were chosen to be rich in hits. Some 4.1% of all compounds tested hit in one or more screens of this group.

SMILES | PRMT1 inh | ABHD5 PLIN5 PPI | UHRF1 binding | LEDGF integ inh | rCAG RNA binder | MBD2 inh
CCCC[C@@H]1Cc2[nH][nH]c(=O)c2[C@@H](c2ccc(Cl)cc2)O1 | -0.7 | 22.6* | -5.8 | -1.5 | 12.2 | -1.0
O=C(NCc1ccco1)c1nc2nc(-c3cccs3)cc(C(F)(F)F)n2n1 | 23.1* | 12.7 | 8.2 | 11.6 | 10.7 | 4.7
CCN(CC)c1ccc(NS(=O)(=O)c2ccc3c(c2)oc(=O)n3C)c(C)c1 | 24.8* | -9.5 | -0.7 | 8.8 | 6.5 | -5.3
O=C(NC1CCCCN(Cc2ccc(Cl)cc2)C1=O)c1ccccn1 (configuration not stated) | -3.0 | . | -3.5 | 2.6 | 0.3 | -4.9
Nc1nc(Cn2nnc(-c3ccccc3Cl)n2)nc(N2CCOCC2)n1 | -3.0 | 1.6 | 28.8* | -1.0 | -3.7 | -0.3
C=CCN1C(=O)[C@@H](CC(=O)NCc2ccc(C)o2)[C@]2(C(=O)OCC)CCCCC/C=C/12 | 5.6 | . | 13.6 | -4.0 | 3.0 | -5.5
CN(c1cccc(NC(=O)CCSc2ccccc2)c1)S(C)(=O)=O | -1.9 | -5.2 | -5.0 | 2.3 | 0.2 | -4.1
O=C(CCC(=O)c1ccc(Cl)cc1)OCn1nnc2ccccc2c1=O | -1.6 | 7.9 | 55.8* | 2.2 | 0.3 | -2.3
c1coc(-c2nc3c4ccccc4ccn3c2Cc2ccsc2)c1 | 32.4* | . | 21.7* | 5.2 | 14.7 | 7.0
CCOC(=O)c1ccc(NC(=S)N2CCN(C)CC2)cc1 | 2.5 | -1.7 | -0.2 | -4.3 | -4.4 | -0.6
O=C1CN(C(=O)C2CCCCC2)C=CN1CCc1ccccc1Br | 3.3 | . | 5.9 | -2.6 | . | 2.0
CCn1c(SCC(=O)NN=Cc2c[nH]c3ccccc23)nc2ccccc21 | 3.0 | . | -1.6 | 1.8 | 6.6 | -6.1
CC(C)CN1CCC(CN2C(=S)NC[C@@H]2Cc2ccccc2)CC1 | 0.4 | . | -0.2 | 2.9 | 4.1 | -1.4
Cc1[nH]c2ccccc2c1C(=O)CSC(=S)N(C)C1CCCCC1 | 3.9 | -7.2 | 26.4* | 5.4 | 1.4 | 7.4
Cc1cccc(C)c1NC(=O)C1CCCN1S(=O)(=O)c1cccc2cccnc12 (configuration not stated) | -3.5 | . | 3.1 | 0.0 | 0.6 | 2.0
CCCCOc1ccc(C(=O)NC2CCCCN(Cc3cccc(C(F)(F)F)c3)C2=O)cc1 (configuration not stated) | 5.0 | . | 3.8 | 1.3 | 2.6 | 2.4
O=C(OC12CCCN(C1)/C(=C/c1cccc(Cl)c1)C2)C1CCCC1 (configuration not stated) | 0.5 | . | 1.2 | -3.6 | 2.7 | -0.8
O=C(O[C@@H]1OC2COC(=O)c3cc(O)c(O)c(O)c3-c3c(cc(O)c(O)c3O)C(=O)O[C@@H]([C@H]1O)[C@@H]2O)c1cc(O)c(O)c(O)c1 | . | 28.0* | . | . | . | .
C/C(=N\NC(=O)c1ccc(Br)cc1)C1C(=O)c2ccccc2C1=O | 0.1 | -1.0 | -7.2 | -6.5 | 47.6* | -10.3
O=C1CSC(=S)N1Nc1ccccc1 | 23.6* | -30.1 | 7.1 | -1.5 | 13.7 | 1.3
O=C(Nc1ccc(S(=O)(=O)Nc2ncccn2)cc1)c1nn(Cc2ccccc2)c(=O)c2ccccc12 | 1.1 | 4.8 | 4.6 | -5.8 | 23.0 | 4.0
CCOC(=O)c1c(NC(=O)C2CCCO2)sc(C)c1C (configuration not stated) | 2.8 | 2.8 | 0.3 | -2.5 | -5.4 | -2.5
CCCCN(CCCC)C(=O)/C=C/c1cccc([N+](=O)[O-])c1 | -3.8 | -7.3 | 21.0* | 1.3 | -14.6 | 4.5
CCCCCCSC1=C(C#N)C(=O)NC2(CCCCC2)S1 | 6.0 | 3.5 | 2.7 | 12.4 | 70.2* | -3.2
COc1ccc(NCc2nnc(SCC(=O)Nc3ccccc3OC)o2)cc1 | 21.8* | -10.0 | -5.9 | 0.7 | 2.6 | -5.8
SMILES | PRMT1 inh | ABHD5 PLIN5 PPI | UHRF1 binding | LEDGF integ inh | rCAG RNA binder | MBD2 inh
COCC(=O)N(C)[C@H]1C[C@H]2c3[nH]c4cccc(-c5cccc(F)c5)c4c3CCN2C(=O)[C@H]1[C@H](C)O | 3.2 | . | -3.2 | 3.6 | 4.0 | -1.7
COc1ccc(Cc2nnc(SCC(=O)NC3CCCC3)o2)cc1 | -0.2 | 3.9 | 44.8* | 0.6 | -4.2 | 1.4
CC(O)(CC(=O)CC(=O)c1ccccc1)c1ccccc1 (configuration not stated) | -0.5 | 11.9 | 43.3* | 2.0 | 4.4 | -0.1
CN1CCN(CCc2nc3cc(NC(=O)COc4ccccc4)ccc3n2C)CC1 | -0.7 | 6.9 | 0.1 | -0.2 | -8.8 | 3.8
O=C(N/N=C/c1ccc(O)c(O)c1)N/N=C/c1ccc(O)c(O)c1 | 23.9* | -3.7 | 7.3 | 91.2* | 5.9 | 8.7
CC(=O)OCC1=C(C(=O)OC(C)(C)C)N2C(=O)[C@@H](NC(=O)Cc3ccccc3)[C@H]2SC1 | 7.6 | 7.6 | 2.2 | 4.3 | 7.0 | -6.0
COc1ccc(-c2cc(-c3nnc(SCC(=O)N4CCOCC4)n3N)[nH]n2)cc1 | -2.9 | . | -0.6 | 1.4 | 0.7 | -2.7
CCCCCCCCN1C(=O)N(Cc2ccc(OC)cc2)S(=O)(=O)c2ccc(F)cc21 | -2.2 | . | -2.8 | -1.1 | 0.0 | -1.6
O=C(CSc1nnc(-c2ccc(F)cc2)o1)NC1CCCCC1 | 4.0 | 0.7 | 35.0* | -3.8 | -4.0 | 3.6
CCC(C)(C)n1nnnc1C(c1ccc(O)c(OC)c1)N1CCc2ccccc2C1 (configuration not stated) | 23.2* | 10.3 | 1.5 | -0.6 | 1.3 | 1.4
O=[N+]([O-])c1ccc(-c2cnc(SC(c3ccccc3)c3ccccc3)[nH]2)cc1 | 1.3 | -17.2 | 45.0* | 2.4 | 17.3 | 3.2
COc1ccc(-n2c(C)c(C(=O)O)c3cc(OC)c4ccccc4c32)cc1 | -0.8 | 0.0 | -0.4 | 0.3 | 10.9 | -1.9
O=S(=O)(c1ccc(C(F)(F)F)cc1)N1CCCc2nc(-c3ccc(Br)cc3)ccc21 | -2.6 | . | 2.1 | 2.5 | 3.4 | 0.4
COCC(C)N1C(=O)Cc2c1nc(N)c1c(N)nc(N3CCN(c4ccccc4F)CC3)c(C#N)c21 (configuration not stated) | 18.8 | 10.3 | -4.7 | 0.0 | 17.8 | -0.8
CC1=CSC2=NC(=O)/C(=C\c3cccn3-c3ccccc3)C(=N)N12 | -1.2 | -0.2 | 0.9 | -0.3 | 4.7 | 0.8
N#Cc1ccc(Cn2nnc(-c3ccc(N4CCOCC4)cc3)n2)cc1 | -0.6 | . | -1.6 | -2.0 | 0.9 | 1.4
C/C(=N\NC(=O)Cc1cccn1C)c1ccco1 | -0.3 | -1.3 | -2.2 | 4.1 | 4.9 | 1.7
COC(=O)C1SCC2C(=O)N(Cc3cccc(C)c3)CC(=O)N21 (configuration not stated) | 2.9 | 3.9 | -0.5 | -1.0 | -4.5 | -3.4
O=C(C1CCCN(S(=O)(=O)c2ccccc2[N+](=O)[O-])C1)N1CCN(Cc2ccccc2)CC1 (configuration not stated) | -3.9 | . | 0.7 | -3.8 | -0.5 | -1.4
NC(CO)c1csc(NC(=O)Nc2cccc(Cl)c2)n1 (configuration not stated) | -1.1 | 4.9 | -0.5 | 0.0 | 19.2 | 3.5
COc1ccc(-c2csc(NC(=O)CSc3nc(C)nc4sc(C(=O)O)c(C)c34)n2)cc1 | -0.9 | -6.0 | -2.5 | 2.2 | 42.5* | 1.1
CCC1CCCCN1CCNC(=O)CCS(=O)(=O)c1ccc(Br)cc1 (configuration not stated) | -1.1 | 6.6 | 24.8* | 0.8 | -3.6 | 6.0
